Results filed as inconclusive are left out. The source made the active and inactive calls. How the source made its calls: active means hit-call score of the fitted dose curve at least 0.9, where 1 is the maximum; inconclusive means response in the unintended direction; inactive means score below 0.9.

Sequence of Oxysterols receptor LXR-beta (Homo sapiens) (P55055 whole entry, looked up, the tested form may be a part): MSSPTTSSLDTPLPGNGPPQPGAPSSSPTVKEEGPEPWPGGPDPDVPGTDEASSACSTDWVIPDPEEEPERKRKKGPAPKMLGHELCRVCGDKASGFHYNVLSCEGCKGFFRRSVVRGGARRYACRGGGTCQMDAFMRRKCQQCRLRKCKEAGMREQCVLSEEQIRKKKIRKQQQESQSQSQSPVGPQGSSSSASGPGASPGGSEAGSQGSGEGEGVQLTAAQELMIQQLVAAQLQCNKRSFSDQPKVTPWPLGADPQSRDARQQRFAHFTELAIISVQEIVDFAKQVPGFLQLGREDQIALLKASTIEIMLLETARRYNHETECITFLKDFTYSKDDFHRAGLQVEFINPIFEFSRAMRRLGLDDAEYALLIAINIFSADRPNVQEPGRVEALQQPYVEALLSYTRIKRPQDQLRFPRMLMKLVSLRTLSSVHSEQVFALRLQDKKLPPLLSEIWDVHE

This assay addresses Oxysterols receptor LXR-beta (Homo sapiens) (UniProt P55055). Briefly: ATG_LXRb_TRANS: Attagene TRANS-FACTORIAL HepG2 Assay for human Liver X Receptor beta (LXRb) (AID 2282981). To be noted: HepG2 Attagene TRANS GAL4-LXRb reporter, mRNA. Here is the method: ATG_TRANS is a cell-based, multiplexed-readout assay that uses HepG2, a human liver cell line, with measurements taken at 24 hours after chemical dosing in a 24-well plate.ATG_LXRb_TRANS is one of 30 assay component(s) measured or calculated from the ATG_TRANS assay. It is designed to make measurements of mRNA induction, a form of inducible reporter, as detected with fluorescence intensity signals by Reverse transcription polymerase chain reaction (RT-PCR) and Capillary electrophoresis technology.Data from the assay component ATG_LXRb_TRANS was analyzed into 1 assay endpoint. This assay endpoint, ATG_LXRb_TRANS, was analyzed in the positive analysis fitting direction relative to DMSO as the negative control and baseline of activity. Using a type of inducible reporter, measures of mRNA for gain-of-signal activity can be used to understand the reporter gene at the transcription factor-level as they relate to the gene NR1H2. Furthermore, this assay endpoint can be referred to as a primary readout, because this assay has produced multiple assay endpoints where this one serves a reporter gene function. To generalize the intended target to other relatable targets, this assay endpoint is annotated to the nuclear receptor intended target family, where the subfamily is non-steroidal.
Human liver HepG2 cells are transiently transfected with multiple reporter transcription units (MRTUs) in 6-well plates using FuGene 6 reagent (Roche; 3 ml FuGene/1 mg DNA). The MRTU constructs are regulated by a cis-regulating element (promoter). […] A major difference between the CIS and TRANS system is that in CIS activities of endogenous TFs are measured, whereas the TRANS assay evaluates changes in activities of exogenous, chimeric NR-Gal4 proteins. […] At the end of 24 hour incubation, total RNA was isolated using TriZol reagent (Invitrogen). The isolated RNA is then reverse-transcribed using oligo(dT) primer and Mo-MLV reverse transcriptase (Invitrogen) with DNAse I (Ambion) treatment for 30 min. The one-tenth of the produced cDNA was amplified by PCR using Taq DNA polymerase (Invitrogen) and two reporter sequence-specific primers. The PCR products were fluorescently labeled by primer extension with 6-arboxyfluorescein (6-FAM) 5'-labeled reporter sequence-specific primer (2 min at 95 C, 20 s at 68 C and 10 min at 72 C) and these products were digested with 5U of HpaI (New England Biolabs) for 2h at 37 C. The fragments were purified using Qiaquick PCR columns (Qiagen), analyzed on an ABI 3130xL genetic analyzer (Applied Biosystems) with peak positions identified by using a set of X-rhodamine (ROX)-labeled MapMarker1000 molecular weight standards (BioVentures). The raw capillary electrophoresis data was processed using Attagraph software (Attagene).
Turning to `Nc1c(S(=O)(=O)O)cc(Br)c2c1C(=O)c1ccccc1C2=O`, the result was inactive.

Turning to `CC1(C)COCN1`, the call was inactive.

Take `C1=CC2C3C=CC(C3)C2C1` (stereo not given): the call was inactive.

In the case of `C=C(CC(=O)O)C(=O)O`, the outcome was inactive. Still for that read-out and setting: to `C=CC(=O)OCCC#N` belongs “inactive”. For `C=CC(=C)CCCC(C)(C)OC(C)=O`, the call was inactive. On the same count and under the same terms, with `CC(=O)O[C@H]1C[C@@H]2CC[C@@]1(C)C2(C)C` the entry was “inactive”; with `CN(C)C(=O)Nc1ccc(Oc2ccc(Cl)cc2)cc1`, “inactive”. For the compound `Cc1c(OCC(F)(F)F)ccnc1CS(=O)c1nc2ccccc2[nH]1` (stereo not given), the call was inactive.

For `CC(C=O)Cc1ccc(C(C)(C)C)cc1` (stereo not given), the compound was classed as inactive. Same read-out and setting: with `OC[C@H]1O[C@@H](Oc2ccc(O)cc2)[C@H](O)[C@@H](O)[C@@H]1O` the entry was “inactive”; with `O=C(Nc1ccc2c(O)c(N=Nc3ccc(N=Nc4ccc(S(=O)(=O)O)cc4)cc3)c(S(=O)(=O)O)cc2c1)c1ccccc1`, “inactive”.

In the case of `CN(C)CCOC(C)(c1ccccc1)c1ccccn1` (stereo not given), the result was inactive. The same measure, in the same setting: with `CC1(C)C2=CCCC(C)(C)[C@]23CC[C@H]1C3` the entry was “inactive”; with `C[C@H]1C[C@@H](O)CC(C)(C)C1`, “inactive”.

Turning to `CCCCCCOC(=O)CCC`, the call was inactive.

As to `Cc1ccc(N)c(S(=O)(=O)O)c1`, the outcome was inactive. Take `CCOc1ccccc1O`: the compound was called inactive.

Consider `CCCSc1ccc2nc(NC(=O)OC)[nH]c2c1`, for which the call was inactive.

With `Cc1ncc[nH]1`, the outcome was inactive. Regarding `CN(c1nccc(=O)[nH]1)C1CCN(c2nc3ccccc3n2Cc2ccc(F)cc2)CC1`, the outcome was inactive.

As for `CC(=O)O[C@@H]1CC2CCC1(C)C2(C)C` (stereo not given in full), the outcome was inactive. The same measure, in the same setting: with `Nc1ccccc1[N+](=O)[O-]` the entry was “inactive”; with `C[Si](C)(C)O[Si](C)(C)C`, “inactive”; with `CCC(=O)O[C@@H]1C[C@H]2CC[C@]1(C)C2(C)C`, “inactive”. For `CC1C2CC(CC2C2CCCC(O)C2)C1(C)C` (stereo not given), the concentration at half-maximal activity (AC50) was 62.5 µM (active).

`CC(=O)c1ccccn1`: the call was inactive. On to `CCOC(=O)CCc1ccccc1`, for which the call was inactive. On the same count and under the same terms, with `CCC1(C)NC(=O)NC1=O` (stereo not given) the entry was “inactive”. As to `CC1=CC[C@@]23C[C@@H]1C(C)(C)[C@@H]2CC[C@H]3C`, the call was inactive. Regarding `CC(=O)C(C)O` (stereo not given), the compound was called inactive. `CCc1cc(C(C)(C)C)c(O)c(C(C)(C)C)c1`: the outcome was inactive.

Regarding `CN(C)c1cccc(O)c1`, the compound was called inactive. Consider `CCCCCCCC(=O)OCC(O)CO` (stereo not given), for which the compound was called inactive. The same measure, in the same setting: to `CC(C)(CO)[C@@H](O)C(=O)NCCC(=O)O` belongs “inactive”. As for `CCCCCCCCCCCCN1CCCCCC1=O`, the result was inactive. On to `Nc1ccn([C@H]2CS[C@@H](CO)O2)c(=O)n1`, for which the call was inactive. Turning to `O=C(CC(=O)c1ccccc1)c1ccccc1`, the outcome was inactive. Still for that read-out and setting: to `O=C1c2ccccc2C(=O)c2c(O)ccc(O)c21` belongs “inactive”; to `CCC1(c2ccccc2)C(=O)NCNC1=O`, “inactive”.

What is called AC50 is the midpoint of the concentration-response curve, whichever way the signal moves.

The values are drawn from PubChem BioAssay (EPA / NIEHS).
